POLH inh: qHTS for Inhibitors of Polymerase Eta; recombinant Pol eta, fluorescent DNA replication assay; DNA polymerase eta (Homo sapiens), Q9Y253; Potency, µM (top dose mostly 114 µM), without a hit: at the top dose activity change, negative = inhibition, hits mostly inhibitors; AID 588591, 2011; actives 1.2% (n = 390,000); note: potency is the fitted concentration of half-maximal effect; % is set by controls: 0 for no effect and ±100 for the full control effect
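Fluorescent replication assay: 50 nM final substrate added after a 15 min room-temperature compound preincubation with 10 nM enzyme. Signal taken at 0 min and again at 10 min.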
POLK inh: qHTS for Inhibitors of Polymerase Kappa; DNA polymerase kappa (Homo sapiens), Q9UBT6; purified Pol kappa, fluorescent DNA synthesis assay, 10 min; Potency, µM (titrated, usually from 107 µM), inactives show top-dose activity, negative = inhibition, most hits filed as inhibitors; actives 0.53% (n = 400,000); AID 588579, 2011; note: potency is the fitted concentration of half-maximal effect; % is set by controls: 0 for no effect and ±100 for the full control effect
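10 nM Pol kappa preincubated 15 min at room temperature with compounds, then reaction started with substrate at 50 nM final. Fluorescence read kinetically at 0 and 10 min; buffer-only wells served as negative control.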
Pol beta inh-1: qHTS Assay for Inhibitors of DNA Polymerase Beta; P06746; Pol beta primer extension/strand displacement, fluorescence kinetic; Potency, µM (highest dose often 114 µM), without a hit: at the highest dose activity change, negative = inhibition, hits mostly inhibitors; actives 1.3% (n = 340,000); AID 485314, 2010; note: potency is the fitted concentration of half-maximal effect; % is set by controls: 0 for no effect and ±100 for the full control effect
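Enzyme-only controls used 10 nM Pol beta; buffer lacking enzyme served as negative control. Compound preincubated 15 min, then 50 nM substrate added; 0 and 10 min reads at room temperature.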
WRN inhibitor: qHTS for Inhibitors of WRN Helicase; actives 0.46% (n = 360,000); Bifunctional 3'-5' exonuclease/ATP-dependent helicase WRN (Homo sapiens), Q14191; Potency, µM (doses to about 114 µM), inactives show at the top dose activity change, negative = inhibition, usual class: inhibitors; WRN helicase unwinding, fluorescent forked duplex, kinetic; note: potency is the fitted concentration of half-maximal effect; % is set by controls: 0 for no effect and ±100 for the full control effect; nearly all actives have a fitted effect of over 55% in size
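WRN at 20 nM final was preincubated with compound for 15 min at room temperature; reaction started with 100 nM forked duplex oligonucleotide carrying fluorophore and quencher plus 2 mM ATP (final). Unwinding followed kinetically by red fluorescence (ex 525/em 598 nm).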
Pol iota inh: qHTS for Inhibitors of Polymerase Iota. AID 588590, 2011. Pol iota fluorescent replication assay, 10 min. Potency, µM (series often up to 115 µM), without a hit: top-dose activity, negative = inhibition, hits mostly inhibitors. actives 1% (n = 390,000); note: potency is the fitted concentration of half-maximal effect
Target sequence (Q9UNA4 whole entry, looked up): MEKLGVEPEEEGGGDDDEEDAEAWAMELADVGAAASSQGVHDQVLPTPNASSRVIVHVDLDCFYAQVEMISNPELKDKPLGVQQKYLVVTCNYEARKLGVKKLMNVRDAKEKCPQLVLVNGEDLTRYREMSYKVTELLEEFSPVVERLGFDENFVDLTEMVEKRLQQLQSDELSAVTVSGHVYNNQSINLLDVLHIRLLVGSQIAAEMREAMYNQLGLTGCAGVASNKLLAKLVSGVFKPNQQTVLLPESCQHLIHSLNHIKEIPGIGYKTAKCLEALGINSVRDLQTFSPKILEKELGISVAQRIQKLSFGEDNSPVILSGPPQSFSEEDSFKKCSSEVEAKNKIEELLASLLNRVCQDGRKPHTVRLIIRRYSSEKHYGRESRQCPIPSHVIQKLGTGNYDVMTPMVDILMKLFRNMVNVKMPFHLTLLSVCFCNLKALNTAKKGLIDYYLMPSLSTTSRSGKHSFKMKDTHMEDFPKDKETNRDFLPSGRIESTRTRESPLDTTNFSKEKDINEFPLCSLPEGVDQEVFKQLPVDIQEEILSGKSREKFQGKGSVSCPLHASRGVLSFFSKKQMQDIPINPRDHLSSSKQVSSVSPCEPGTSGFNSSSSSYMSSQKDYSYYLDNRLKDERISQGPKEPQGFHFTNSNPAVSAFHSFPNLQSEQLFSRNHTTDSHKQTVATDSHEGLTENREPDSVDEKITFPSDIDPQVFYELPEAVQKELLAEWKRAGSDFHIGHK
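Pol iota at 10 nM preincubated 15 min with compounds at room temperature; reaction started with fluorescent substrate, 50 nM final. Fluorescence read kinetically at 0 and 10 min; buffer-only wells as negative control.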
FEN1 inhibitor: qHTS Assay for the Inhibitors of Human Flap endonuclease 1 (FEN1) | P39748 | Recombinant FEN1 flap cleavage, fluorescence, 15 min | Potency, µM (top dose mostly 114 µM), for the others: top-dose activity change, negative = inhibition, usual class: inhibitors | actives 0.35% (n = 390,000); note: potency is the fitted concentration of half-maximal effect; % is set by controls: 0 for no effect and ±100 for the full control effect; nearly all actives have a fitted effect of over 65% in size
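Reaction started by adding substrate (50 nM final) to 10 nM enzyme after 15 min room-temperature compound preincubation. Reads at 0 and 15 min, with data normalized and fitted to a four-parameter Hill equation.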
Pol beta inh-2: Inhibitors of DNA Polymerase Beta: Hit validation; shares compounds with Pol beta inh-1; Pol beta primer extension/strand displacement, fluorescence kinetic; Potency, µM, hits mostly inhibitors; actives 87% (n = 250); AID 540280, 2011; calls by dose curve; note: potency is the fitted concentration of half-maximal effect
Klenow inh: Inhibitors of DNA Polymerase Beta: Hit Validation in Klenow Fragment Assay. shares compounds with Pol beta inh-1. Klenow exo- polymerase counter-screen, fluorescent DNA substrate. activity change, negative = inhibition, % at 57.1 µM. 250 tested, under 10 active. AID 540300, 2011
HIV RT counter: Inhibitors of DNA Polymerase Beta: Hit Validation in HIV-RT Assay | 250 tested, under 10 active | HIV-1 RT polymerase activity, counter-screen | shares compounds with Pol beta inh-1 | activity % (negative = inhibition, positive = activation), % at 57.1 µM
POLB inh gel: Inhibitors of DNA Polymerase Beta: Hit Validation in Radiolabeled Extension Assay. shares compounds with Pol beta inh-1. radiolabeled primer extension gel assay, phosphorimager. inhibition, % at 10 µM. actives 91% (n = 110). AID 540325, 2011;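 active = inhibition at 10 µM of 30% or more; inconclusive = no clear call, values can overlap the other calls; inactive = inhibition at 10 µM under 30%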
* = called active by the depositor; ? = inconclusive; nt = no result shown; [ ] = remark or other dose. Hits are enriched below; roughly 2.4% of the tested compounds scored in any of these assays. Unless noted, calls come from the whole dose curve; as a rule, active = well fitted curve in the direction sought with a large enough effect; inconclusive = small, poorly fitted or top-dose-only effect, or another doubt; inactive = no such curve, though single readings can be large; an effect the other way counts as inactive or inconclusive.

SMILES	POLH inh	POLK inh	Pol beta inh-1	WRN inhibitor	Pol iota inh	FEN1 inhibitor	Pol beta inh-2	Klenow inh	HIV RT counter	POLB inh gel
Cc1cccc(-c2cc3c(nn2)-c2ccccc2C3=O)c1	-12%	-12%	7%	-35%	35%	-19%	nt	nt	nt	nt
C#CCn1c(=NC(=O)c2cccs2)sc2cccc(OC)c21	?	-12%	20µM*	-20%	?	-24%	32*	-9	43	77*
CNC1=C(N(C(C)=O)c2ccc(Br)cc2)C(=O)c2ccccc2C1=O	-1%	-11%	12%	-20%	?	-10%	nt	nt	nt	nt
N#C/C(=C/c1ccc(N2CCCC2)c([N+](=O)[O-])c1)c1nc2ccccc2[nH]1	?	-1%	53%	-8%	21%	-18%	nt	nt	nt	nt
O=C(Cc1cccs1)N1CCN(c2ccc([N+](=O)[O-])cc2)CC1	79µM*	?	20µM*	-14%	?	-4%	?	-35	60	65*
CNc1ccc(Br)cc(C(=O)/C=C/c2cc(OC)ccc2OC)c1=O	14µM*	?	13µM*	-9%[11.6 µM]	?	?	28*	6	-24	43*
CCOc1cc(-c2ccc(OC(=O)c3ccc(Cl)cc3)c(OC)c2)cc(=O)c2c(C)oc(C)c12	-12%	-4%	?	nt	-5%	-5%	nt	nt	nt	nt
O=C(Nc1nc2ccc(F)cc2s1)C1CCN(S(=O)(=O)c2cc([N+](=O)[O-])ccc2Cl)CC1	?	-19%	8.9µM*	-24%	?	11%	28*	-26	-4	100*
O=C(N/N=C/C=C/c1ccccc1[N+](=O)[O-])c1cccs1	-14%	-4%	1%	-12%	19%	-10%	nt	nt	nt	nt
CN(C)c1ccc(/C=C2\Cc3ccccc3C2=O)cc1	nt	1%	nt	nt	18%	9%	nt	nt	nt	nt
CC(N)(Cc1ccc(O)c(O)c1)C(=O)O (stereo unspecified)	-3%[57.1 µM]	?	5.6µM*	nt	?	nt	nt	nt	nt	nt
CC(C)C[C@H](NC(=O)CNC(=O)[C@@H]1CCCN1C(=O)[C@H](CCCNC(=N)N)NC(=O)[C@H](CC(=O)O)NC(=O)[C@@H](NC(=O)[C@H](CC(N)=O)NC(=O)[C@@H](NC(=O)[C@H](CC(=O)O)NC(=O)CNC(=O)[C@@H](NC(=O)[C@@H](NC(=O)[C@H](C)NC(=O)[C@@H](N)CCC(N)=O)[C@@H](C)O)C(C)C)C(C)C)[C@@H](C)O)C(=O)N[C@@H](CC(C)C)C(=O)N[C@@H](CC(=O)O)C(=O)N[C@@H](CC(C)C)C(=O)N[C@@H](CCCCN)C(=O)O	nt	16%[60.1 µM]	nt	nt	nt	nt	nt	nt	nt	nt
O=C(Cc1cccs1)Nc1nnc(SCc2cccc3ccccc23)s1	?	50µM*	8.9µM*	-8%[11.6 µM]	22µM*	1%	28*	-18	24	71*
N#Cc1c2nc3ccccc3nc2n2cc(NC(=O)c3ccc(F)cc3)ccc12	35µM*	?	6.3µM*	20µM*	?	?	10*	-19	0	nt
CCCCCn1c(N)c(-c2nc3ccccc3o2)c2c([N+](=O)[O-])nn(C)c(=O)c21	?	-12%	1.4µM*	-31%	-2%	-1%	11*	-14	8	nt
COC(=O)c1ccc(NC(=O)CC2C(=O)N(c3cccc(OC)c3)C(=O)N2Cc2cccs2)cc1 (stereo unspecified)	-4%	3%	19%	nt	10%	-1%	nt	nt	nt	nt

High-throughput results: PubChem BioAssay, National Center for Advancing Translational Sciences (NCATS)
